Experimental data: PubChem BioAssay AID1159580 (chemical genetic matrix, 2015)
The campaign covered roughly 5,500 compounds. About 2,000 (36%) were called active. About 18% were inconclusive and are not listed. No stated cut-off is given here; in the data, active means normalized growth mostly below about 0.91 (no sharp cut-off); inconclusive means no clear call, values can overlap the other calls; inactive means mostly above about 0.92. The list shows a part of the results.

Assay: chemical genetic growth profiling, strain panel (AID 1159580);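 further: tested at 20 µM; growth read once vehicle control cultures reached saturation at 30 °C; 1 = growth at the plate median or of vehicle wells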
Conditions: growth OD

Measured: normalized growth

O=C(CCBr)N1CCN(C(=O)CCBr)CC1
inactive: S. cerevisiae deletion strains, locus YJR066W, strain TOR1, stronger effect = lower value 0.961 | S. cerevisiae deletion strains, locus YKL009W, strain mrt4, stronger effect = lower value 0.993 | S. cerevisiae deletion strains, locus YKL068W, stronger effect = lower value 1 | S. cerevisiae deletion strains, locus YKL085W, strain MDH1 (second series), stronger effect = lower value 1.01 | S. cerevisiae deletion strains, locus YKL085W, strain MDH1, stronger effect = lower value 1.01 | S. cerevisiae deletion strains, locus YKL160W, strain elf1, stronger effect = lower value 1.03 | S. cerevisiae deletion strains, locus YKL190W, strain CNB1, stronger effect = lower value 1 | S. cerevisiae deletion strains, locus YKR001C, strain vps1, stronger effect = lower value 0.997 | S. cerevisiae deletion strains, locus YKR026C, strain gcn3, stronger effect = lower value 1.01 | S. cerevisiae deletion strains, locus YKR091W, strain srl3, stronger effect = lower value 1.01 | S. cerevisiae deletion strains, locus YLL001W, strain dnm1, stronger effect = lower value 1.01 | S. cerevisiae deletion strains, locus YLL026W, stronger effect = lower value 1.01 | S. cerevisiae deletion strains, locus YLL041C, strain sdh2, stronger effect = lower value 1.01 | S. cerevisiae deletion strains, locus YLR027C, strain aat2, stronger effect = lower value 1.02 | S. cerevisiae deletion strains, locus YLR039C, strain RIC1, stronger effect = lower value 1 | S. cerevisiae deletion strains, locus YLR058C, strain SHM2, stronger effect = lower value 1.01 | S. cerevisiae deletion strains, locus YLR102C, strain apc9, stronger effect = lower value 0.991 | S. cerevisiae deletion strains, locus YLR113W, strain HOG1, stronger effect = lower value 0.979 | S. cerevisiae deletion strains, locus YLR221C, strain rsa3, stronger effect = lower value 1.01 | S. cerevisiae deletion strains, locus YLR258W, strain gsy2, stronger effect = lower value 1.02 | S. cerevisiae deletion strains, locus YLR262C, strain YPT6 (second series), stronger effect = lower value 1.03 | S. cerevisiae deletion strains, locus YLR262C, strain YPT6, stronger effect = lower value 1.02 | S. cerevisiae deletion strains, locus YLR268W, strain sec22, stronger effect = lower value 1 | S. cerevisiae deletion strains, locus YLR320W, strain mms22, stronger effect = lower value 1.03 | S. cerevisiae deletion strains, locus YLR330W, strain CHS5, stronger effect = lower value 1.01 | S. cerevisiae deletion strains, locus YLR342W, strain FKS1 (second series), stronger effect = lower value 1 | S. cerevisiae deletion strains, locus YLR342W, strain FKS1, stronger effect = lower value 1.02 | S. cerevisiae deletion strains, locus YLR357W, strain rsc2, stronger effect = lower value 1 | S. cerevisiae deletion strains, locus YLR370C, strain arc18, stronger effect = lower value 1.02 | S. cerevisiae deletion strains, locus YLR371W, strain rom2, stronger effect = lower value 0.991 | S. cerevisiae deletion strains, locus YLR384C, strain iki3, stronger effect = lower value 1.02 | S. cerevisiae deletion strains, locus YLR418C, strain cdc73, stronger effect = lower value 1.01 | S. cerevisiae deletion strains, locus YML016C, strain PPZ1, stronger effect = lower value 1.01 | S. cerevisiae deletion strains, locus YML032C, strain rad52, stronger effect = lower value 1 | S. cerevisiae deletion strains, locus YML120C, strain ndi1, stronger effect = lower value 1.02 | S. cerevisiae deletion strains, locus YML124C, strain tub3, stronger effect = lower value 0.991 | S. cerevisiae deletion strains, locus YMR058W, strain fet3, stronger effect = lower value 1.01 | S. cerevisiae deletion strains, locus YMR078C, strain ctf18, stronger effect = lower value 1.01 | S. cerevisiae deletion strains, locus YMR125W, strain sto1, stronger effect = lower value 1.03 | S. cerevisiae deletion strains, locus YMR129W, stronger effect = lower value 1.02 | S. cerevisiae deletion strains, locus YMR205C, strain PFK2, stronger effect = lower value 1.03 | S. cerevisiae deletion strains, locus YMR223W, strain ubp8, stronger effect = lower value 0.999 | S. cerevisiae deletion strains, locus YMR231W, strain pep5, stronger effect = lower value 1.03 | S. cerevisiae deletion strains, locus YMR307W, strain GAS1, stronger effect = lower value 0.993 | S. cerevisiae deletion strains, locus YNL067W, strain RPL9B, stronger effect = lower value 1.01 | S. cerevisiae deletion strains, locus YNL071W, strain lat1, stronger effect = lower value 1.02 | S. cerevisiae deletion strains, locus YNL128W, strain TEP1, stronger effect = lower value 1.01 | S. cerevisiae deletion strains, locus YNL153C, strain GIM3, stronger effect = lower value 1.02 | S. cerevisiae deletion strains, locus YNL183C, strain NPR1, stronger effect = lower value 0.936 | S. cerevisiae deletion strains, locus YNL209W, strain ssb2, stronger effect = lower value 1.02 | S. cerevisiae deletion strains, locus YNL233W, strain BNI4, stronger effect = lower value 1 | S. cerevisiae deletion strains, locus YNL248C, strain rpa49, stronger effect = lower value 1.01 | S. cerevisiae deletion strains, locus YNL250W, strain rad50, stronger effect = lower value 1.01 | S. cerevisiae deletion strains, locus YNL271C, strain bni1, stronger effect = lower value 0.999 | S. cerevisiae deletion strains, locus YNL298W, strain CLA4, stronger effect = lower value 1.01 | S. cerevisiae deletion strains, locus YNL307C, strain MCK1, stronger effect = lower value 0.997 | S. cerevisiae deletion strains, locus YNL322C, strain KRE1 (second series), stronger effect = lower value 1.01 | S. cerevisiae deletion strains, locus YNL322C, strain KRE1, stronger effect = lower value 1.01 | S. cerevisiae deletion strains, locus YNR049C, strain mso1, stronger effect = lower value 1.01 | S. cerevisiae deletion strains, locus YNR052C, strain pop2, stronger effect = lower value 1 | S. cerevisiae deletion strains, locus YOL006C, strain TOP1, stronger effect = lower value 1.02 | S. cerevisiae deletion strains, locus YOL012C, strain htz1 0.666 | S. cerevisiae deletion strains, locus YOL147C, strain pex11, stronger effect = lower value 0.998 | S. cerevisiae deletion strains, locus YOR001W, strain rrp6, stronger effect = lower value 1.01 | S. cerevisiae deletion strains, locus YOR061W, strain CKA2, stronger effect = lower value 1.01 | S. cerevisiae deletion strains, locus YOR069W, strain VPS5, stronger effect = lower value 1.01 | S. cerevisiae deletion strains, locus YOR070C, strain gyp1, stronger effect = lower value 1.02 | S. cerevisiae deletion strains, locus YOR080W, strain dia2, stronger effect = lower value 1.02 | S. cerevisiae deletion strains, locus YOR083W, strain WHI5, stronger effect = lower value 1.02 | S. cerevisiae deletion strains, locus YOR106W, strain vam3, stronger effect = lower value 1.02 | S. cerevisiae deletion strains, locus YOR136W, strain idh2, stronger effect = lower value 0.998 | S. cerevisiae deletion strains, locus YOR144C, strain elg1, stronger effect = lower value 0.993 | S. cerevisiae deletion strains, locus YOR184W, strain ser1, stronger effect = lower value 0.998 | S. cerevisiae deletion strains, locus YOR231W, strain MKK1, stronger effect = lower value 0.985 | S. cerevisiae deletion strains, locus YOR265W, strain rbl2, stronger effect = lower value 1.01 | S. cerevisiae deletion strains, locus YOR270C, strain vph1, stronger effect = lower value 1.08 | S. cerevisiae deletion strains, locus YOR290C, strain snf2, stronger effect = lower value 1 | S. cerevisiae deletion strains, locus YOR316C, strain cot1, stronger effect = lower value 0.999 | S. cerevisiae deletion strains, locus YPL051W, strain arl3, stronger effect = lower value 1.02 | S. cerevisiae deletion strains, locus YPL078C, strain atp4, stronger effect = lower value 1.01 | S. cerevisiae deletion strains, locus YPL106C, strain sse1, stronger effect = lower value 1.03 | S. cerevisiae deletion strains, locus YPL240C, strain hsp82, stronger effect = lower value 1.02 | S. cerevisiae deletion strains, locus YPL241C, strain CIN2, stronger effect = lower value 1.01 | S. cerevisiae deletion strains, locus YPL256C, strain CLN2, stronger effect = lower value 0.996 | S. cerevisiae deletion strains, locus YPR119W, strain clb2, stronger effect = lower value 0.994 | S. cerevisiae deletion strains, locus YPR141C, strain kar3, stronger effect = lower value 0.992 | S. cerevisiae deletion strains, locus YPR163C, strain tif3, stronger effect = lower value 0.994 | S. cerevisiae deletion strains, locus YPR167C, strain met16, stronger effect = lower value 1.01 | S. cerevisiae deletion strains, strain wtn01, stronger effect = lower value 0.989 | S. cerevisiae strains, strain wild type, stronger effect = lower value 1.01
